Data taken from the supplement of paper PMC4022240.
± gives the standard deviation.

B1: Unmod H1 variant K K L K K A T G A S K K S (peptide)
chain: KKLKKATGASKKS
B2: Unmod H1 variant T K P K T A K P K K A A P (peptide)
chain: TKPKTAKPKKAAP
B3: Unmod H1 variant K T V K P K K V A K S P A (peptide)
chain: KTVKPKKVAKSPA
B4: Unmod H1 variant P P V S E L I T K A V A A (peptide)
chain: PPVSELITKAVAA
B5: Unmod H1 variant V K K K A R K S A G A A K (peptide)
chain: VKKKARKSAGAAK

Molecular target: T1, HaloTag-ATRX ADD domain (163-292)
T1 chain: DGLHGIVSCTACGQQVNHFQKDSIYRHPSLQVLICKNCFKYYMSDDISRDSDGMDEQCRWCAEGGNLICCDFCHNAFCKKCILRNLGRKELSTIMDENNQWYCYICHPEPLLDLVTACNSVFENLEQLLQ
Experiment: peptide microarray binding signal (635 nm), min-max normalized on array (fraction of array maximum); higher = stronger binding
Details: peptide region: Unmod H1 variant; binder concentration: 50 nM
In short: (§1)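 An Axon GenePix 4000B scanned the arrays at 635 nm for signal and at 532 nm to catch misprints. Those arrays held histone 13-mer peptide–cellulose conjugates printed in triplicate on nitrocellulose with a Cy3 tracer, blocked overnight at 4°C and probed for 1 h at 4°C with biotin-labelled HaloTag reader fusions (10 nM to 1 μM) plus streptavidin-Alexa Fluor 647 or with rabbit histone antibodies (1:10,000 to 1:2,000) plus anti-rabbit Alexa 647. Each binding signal is a triplicate-spot mean intensity, scaled min-max within its library.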

| Binder | peptide microarray binding signal |
| --- | --- |
| B1 | 0.0152 ± 0.00029 |
| B2 | 0.0172 ± 0.00023 |
| B3 | 0.0149 ± 0.00058 |
| B4 | 0.0304 ± 0.017 |
| B5 | 0.0176 ± 0.00024 |

Same assay, conditions: peptide region: Unmod H1 variant; binder concentration: 500 nM

| Binder | peptide microarray binding signal |
| --- | --- |
| B1 | 0.00691 ± 0.0006 |
| B2 | 0.0103 ± 0.00048 |
| B3 | 0.0041 ± 5.8e-05 |
| B4 | 0.00833 ± 0.00045 |
| B5 | 0.0081 ± 0.00035 |

The binders below were run against HaloTag-ING2 PHD (mouse Ing2 200-280) in the same assay as above. Details: peptide region: Unmod H1 variant; binder concentration: 10 nM.
In short: as §1

| Binder | peptide microarray binding signal |
| --- | --- |
| B1 | 0.00161 ± 6.7e-05 |
| B2 | 0.00173 ± 2.1e-05 |
| B3 | 0.001552 ± 9.3e-06 |
| B4 | 0.00382 ± 0.00018 |
| B5 | 0.00203 ± 4.1e-05 |

Same assay, conditions: peptide region: Unmod H1 variant; binder concentration: 100 nM

| Binder | peptide microarray binding signal |
| --- | --- |
| B1 | 0.0034 ± 0.00046 |
| B2 | 0.00567 ± 0.00041 |
| B3 | 0.00369 ± 0.00015 |
| B4 | 0.00397 ± 0.00022 |
| B5 | 0.00553 ± 0.00055 |

What follows are binders tested against anti-H3K4me3 antibody ab8580 in the same assay as above. Details: peptide region: Unmod H1 variant; binder concentration: 1:2,000 dilution.
In short: as §1

| Binder | peptide microarray binding signal |
| --- | --- |
| B1 | 0.000396 ± 1.2e-05 |
| B2 | 0.00108 ± 6.8e-05 |
| B3 | 0.0005286 ± 5.1e-06 |
| B4 | 0.00296 ± 0.001 |
| B5 | 0.00145 ± 0.00015 |

Same assay, conditions: peptide region: Unmod H1 variant; binder concentration: 1:10,000 dilution

| Binder | peptide microarray binding signal |
| --- | --- |
| B1 | 0.000856 ± 8.9e-06 |
| B2 | 0.00097 ± 9.9e-06 |
| B3 | 0.000799 ± 8.3e-06 |
| B4 | 0.0028 ± 0.00019 |
| B5 | 0.00143 ± 2.4e-05 |

What follows are binders tested against anti-H3K9me3 antibody ab8898 in the same assay as above. Details: peptide region: Unmod H1 variant; binder concentration: 1:2,000 dilution.
In short: as §1

| Binder | peptide microarray binding signal |
| --- | --- |
| B1 | 0.000257 ± 2.5e-05 |
| B2 | 0.000227 ± 4.1e-06 |
| B3 | 0.000121 ± 2.7e-06 |
| B4 | 0.00106 ± 4.4e-05 |
| B5 | 0.000272 ± 4.9e-06 |

Same assay, conditions: peptide region: Unmod H1 variant; binder concentration: 1:10,000 dilution

| Binder | peptide microarray binding signal |
| --- | --- |
| B1 | 0.000461 |
| B2 | 0.000577 ± 6.2e-06 |
| B3 | 0.000461 |
| B4 | 0.00144 ± 5.7e-05 |
| B5 | 0.000634 |
